Reference: PubChem BioAssay AID624351 (Southern Research Specialized Biocontainment Screening …, 2012)
Screen size: about 2,400 compounds; about 1,400 (58%) were called active. The set was probably picked from earlier hits. Some of the results follow. A number with no mark means an inactive call.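 Rule for the calls: active = inhibition of 30% or more at any tested dose; inconclusive = primary hits over the limit that were never retested; inactive = the rest.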

experiment: coupled detection enzyme interference, dose response, artefact control for MgcRacGAP inhibitor project, biochemical, coupled enzyme counter-screen (AID 624351); conditions: ADP Hunter coupled enzyme counter-screen, fluorescence, no MgcRacGAP; series mostly up to 80 µM;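 note: signal is the ADP detection kit reading of free GDP without any GAP enzyme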;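 for inhibition: 0% = median positive control wells and 100% = median negative control wells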

SMILES	IC50	inhibition
COc1cc(/C=N/N=C2/NC(=O)C(c3ccccc3)S2)ccc1O (configuration not stated)	41.6 µM (active)	
COc1cc(CN2CCN(C(=O)CC(C)C)CC2)cc(OC)c1O	inactive	
Nc1cc([N+](=O)[O-])ccc1Nc1ccc(O)cc1	36.7 µM (active)	
O=[N+]([O-])c1ccc(C2CC(c3ccccc3)=Nc3ccccc3S2)cc1 (configuration not stated)	inactive	
CCOc1ccc(NCc2cccn2-c2nnc(N3CCC(C(=O)NCCCN4CCCCC4)CC3)s2)cc1	68.9 µM (active)	
O=C1C=C(Nc2ccc(O)cc2)CC(c2ccco2)C1 (configuration not stated)	17.8 µM (active)	
CN(C)c1ccc(NS(=O)(=O)c2ccc(Cl)cc2)cc1	33.7 µM (active)	
CCN(c1ccccc1)S(=O)(=O)c1ccc(Cl)c(NC(=O)CN(C)C2CCN(C)CC2)c1	inactive	
CCn1nc(NS(=O)(=O)c2ccccc2[N+](=O)[O-])c2cc3ccc(C)cc3nc21	inactive	
COc1cc(/C=N/NC(=O)c2c(-c3ccccc3)noc2C)ccc1O	50.7 µM (active)	
OCCCCNc1cccc2ccccc12	34.5 µM (active)	
Cc1ccc(Nc2n[nH]c(=S)s2)cc1F	50.3 µM (active)	
Oc1ccc(Cc2ccc(Cl)cc2)c(O)c1	78 µM (active)	
CCOC(=O)c1[nH]c2ccc(C)cc2c1N	27.2 µM (active)	
CNC(=S)N/N=C/c1ccc(N2CCOCC2)s1	inactive	
O=[N+]([O-])c1ccc(N/N=C/c2ccc[nH]2)cc1	41.1 µM (active)	
COC(C(=O)N/N=C(\C)CC(=O)Nc1ccc(N(C)C)cc1)c1ccccc1 (configuration not stated)	47.7 µM (active)	
Cc1nc(S/C(=C\c2ccc(-c3ccc(C(=O)O)c(Cl)c3)o2)C(=O)O)n[nH]1	inactive	
CCN(CC)c1ccc(NC(=O)COC(=O)Cc2ccsc2)cc1	42.9 µM (active)	
COc1cc(-c2cc(-c3ccc(O)cc3)nc(N)c2C#N)ccc1O	51.6 µM (active)	
Cc1cc(C)c(OCCCCN2CCC(C)CC2)c(Br)c1	inactive	
CN(C)c1ccc2c(c1)C(=NO)c1ccccc1-2	42.8 µM (active)	
COc1cc(/C=N/N(C)c2ccccc2)ccc1O	17.3 µM (active)	
COc1ccc2[nH]c3c(C)c4ccncc4c(C)c3c2c1	inactive	
CCOc1cc(/C=N\n2nnnc2N)ccc1O	45.1 µM (active)	
CCN(Cc1ccccc1)C(c1ccc(C)cc1)c1nnnn1C(C)(C)CC (configuration not stated)	inactive	

SMILES	IC50	inhibition
COc1cc(/C=C2\SC(=Nc3c(C)n(C)n(-c4ccccc4)c3=O)NC2=O)ccc1O	44.4 µM (active)	
COc1ccc2c3c(cccc13)N(C)N=C2C		1.94% [at 40 µM]
COc1cccc(-c2cc(C(=O)N3CCN(c4ccc(F)cc4)CC3)no2)c1	inactive	
CN(c1ccccc1)S(=O)(=O)c1cccc(C(=O)NCCc2ccc(O)c(O)c2)c1	71 µM (active)	
COc1cc(CNc2ccc3[nH]c(=O)[nH]c3c2)ccc1OCc1ccccc1	inactive	
COc1ccc(Br)cc1CN1CCN(C(=O)c2ccc(F)cc2)CC1	inactive	
CCN(CC)c1ccc(/C=N/O)cc1	21.6 µM (active)	
CC1(C)CNc2cc(N)ccc2S1	26.6 µM (active)	
COc1ccc(S(=O)(=O)N2CCC(N3CCN(Cc4ccccc4)CC3)CC2)cc1	inactive	
O=C1C(Cl)=C(NC(=O)c2ccccc2)C(=O)C(Cl)=C1NC(=O)c1ccccc1	inactive	
O=C(CNC(=O)c1cccnc1)N/N=C/c1ccc(O)cc1O	82 µM (active)	
N#CC1=C(S)N(c2ccccc2)C(c2ccc(-c3ccccc3Cl)o2)NC1=O (configuration not stated)	inactive	
CCOC(=O)c1sc(/N=C/c2c(O)ccc3ccccc23)cc1C	36 µM (active)	
COCCNCC(=O)Nc1nc(C)cs1	inactive	
COc1cc(/C=C/C(=O)OCC(=O)NCC2CCCCC2)ccc1O	35.4 µM (active)	
Oc1ccc(/C=N/Nc2ncc(Cl)cc2Cl)cc1	21.5 µM (active)	
O=c1c2ccccc2n2c(=S)[nH]nc2n1-c1ccccc1	20.6 µM (active)	
COc1cc(/C=N/NC(=O)C2=NNC(=O)C2C)ccc1O (configuration not stated)	74.7 µM (active)	
COC(=O)c1ccc2c(c1)C(C)(C)C(/C=C/c1ccc(OC)c(OC)c1OC)=[N+]2C	inactive	
COc1cc(-c2ncc3ccccn23)cc(OC)c1OC	inactive	
Oc1ccc(/C=N/Nc2nn3cnnc3c3ccccc23)cc1	23.3 µM (active)	
CCOC(=O)c1sc(=S)[nH]c1C	46 µM (active)	
Cc1ccc(S(=O)(=O)Oc2ccc(/C=C3/C(=N)N4C(=NC3=O)SN=C4S(C)(=O)=O)cc2)cc1	inactive	
CC(=O)N1CCN(CC(O)COc2ccc(Br)cc2)CC1 (configuration not stated)	inactive	
Oc1ccc(N=Nc2ccccc2)cc1	78.2 µM (active)	
CCOc1cc(/C=N/Nc2ncnc(Cl)c2N)ccc1O	30.7 µM (active)	

SMILES	IC50	inhibition
Cc1cccc(CN2CCN(C(C)C(=O)NC(C)c3ccccc3)CC2)c1 (configuration not stated)	inactive	
Cc1cc2nc(/N=C(\N)NC(=O)N3c4ccccc4Sc4ccccc43)nc(C)c2cc1C	inactive	
Nc1ccc2c(c1)Cc1cc(N)c(Cl)cc1-2	8.61 µM (active)	
COc1cc(/C=C2/C(=O)NN(c3ccc(Cl)cc3)C2=O)cc(Br)c1O	inactive	
O=C1NC(=S)S/C1=C\c1cc(Cl)cc(Cl)c1O	inactive	
Fc1ccc(CN2CCN(C(c3ccccc3)c3ccccc3)CC2)cc1	inactive	
Cc1ccc(NC(=O)NC(=O)CN2CCN(c3ccc(O)cc3)CC2)c(C)c1	63.4 µM (active)	
O=C(CN1CCN(Cc2ccccc2)CC1)NC(c1ccccc1)c1ccccc1	inactive	
OCCN(CCO)c1ccc2ccccc2c1	65 µM (active)	
CCNc1nc(NCC)nc(N/N=C/c2ccc(O)c(O)c2)n1	50.4 µM (active)	
COc1cc(/C=C/C(=O)OCC(=O)NC2CCS(=O)(=O)C2)ccc1O (configuration not stated)	43.2 µM (active)	
Cc1cc(/C=C(\C#N)C(=O)N2CCCCC2)cc(C)c1O	56.9 µM (active)	
CCc1nc(Nc2ccc(O)cc2)c2oc3ccccc3c2n1	19.4 µM (active)	
COc1cc(C=C2CN(C)C(=O)C2=O)ccc1O	25 µM (active)	
Nc1n[nH]c(N)c1N=Nc1ccc2c(c1)OCO2	38 µM (active)	
O=c1c2cc(F)ccc2sn1-c1ccccc1Cl	inactive	
O=C(Cn1sc2ccccc2c1=O)Nc1ccc(F)cc1	inactive	
Cc1cc(C)c2c(c1)NC(C(=O)O)C1CC=CC21 (configuration not stated)	inactive	
COc1cc(/C=N/Nc2nc3ccccc3[nH]2)ccc1O	17.9 µM (active)	
CCOC(=O)CSC1=NC(=O)/C(=C\c2ccc(OC(C)=O)cc2)S1	inactive	
COc1cc(/C=C/C(=O)N[C@@H](Cc2c[nH]c3ccccc23)C(=O)O)ccc1O	83.7 µM (active)	
CCn1c(=S)[nH]c2c(=O)n(C)c(=O)n(C)c21	18.9 µM (active)	
CN(C)c1cc2c3ccccc3n(C)c2cc1N	13.4 µM (active)	
Oc1ccc(/C=N/Nc2ccnc3cc(Cl)ccc23)cc1O	40.3 µM (active)	
COc1ccc(C)cc1NCc1cccc(OC)c1OC	70.3 µM (active)	
COc1ccc(-n2nc3c(c2NC(=O)CCCCl)CSC3)cc1	inactive	

SMILES	IC50	inhibition
O=c1[nH]c2ccccc2nc1/C=C/c1ccc(O)cc1	36.9 µM (active)	
Nc1ccc(N(c2ccccc2)c2ccc(N)cc2)cc1	9.3 µM (active)	
COc1ccc(NCc2ccsc2)cc1	28.9 µM (active)	
O=C(/C=C/c1ccc(O)c(O)c1)NC(=O)c1ccccc1O	21.9 µM (active)	
c1ccc(CC2CCN(Cc3ccccn3)CC2)cc1	inactive	
CN1CCc2c1nc1ccccc1c2NC(=O)CN1CCCC1	inactive	
CN=c1scc(C)n1/N=C/c1ccc(O)cc1O	10.1 µM (active)	
COc1ccc(CCNc2nc(=S)[nH]c3cc(OC)c(OC)cc23)cc1OC	inactive	
CC(C)=NNc1cc([N+](=O)[O-])cc2c1C(=O)N(C)S2=O (configuration not stated)	inactive	
Oc1ccc(/C=N/Nc2cccc(Cl)n2)c(O)c1	25.6 µM (active)	
Cc1ccccc1CN(C)CCc1ccccn1	inactive	
Cn1c(N2CCOCC2)c(/C=N/O)c2ccccc21	60.1 µM (active)	
O=C(Cc1ccc(Cl)cc1)N/N=C/c1ccc(O)c(O)c1	19.4 µM (active)	
O=C(/C=C\c1ccco1)c1ccc(NC(=O)c2ccco2)cc1	inactive	
CCOc1cc(/C=N/NC(=O)c2ccc(=O)n(C)c2)ccc1O	60.4 µM (active)	
COc1cc(OC)c(OC)cc1CN1CCN(C(=O)c2cccc3ccccc23)CC1	inactive	
C=CCc1cccc(C=Nc2cc(Br)ccc2O)c1O	16.2 µM (active)	
S=c1[nH]nc(-c2ccncc2)n1/N=C/c1ccccc1	39.6 µM (active)	
CSc1ccc(CN2CCC(C(=O)NCc3ccc(C)cc3)CC2)cc1	inactive	
COc1ccc(NC2=NCCC2)cc1	inactive	
CCOC(=O)C(NC(=O)N(C)C)(Nc1sc(C)c(CC)c1C#N)C(F)(F)F (configuration not stated)	inactive	
Cc1ccccc1OCCn1c(=S)[nH]c2c(N)ncnc21	68.2 µM (active)	
CCN(CC)c1ccc(CN2CCC(C(=O)NCc3ccc(C)cc3)CC2)cc1	inactive	
COc1ccc2[nH]c3c(=O)n(Cc4ccc(C(=O)N5CCC(C(N)=O)CC5)cc4)c(=S)[nH]c3c2c1	37.6 µM (active)	
